Compound activity from PubChem.
An excerpt weighted towards active compounds, which were near 7.5% of everything screened.
ELG1 DNA repair – qHTS screen for small molecules that inhibit ELG1-dependent DNA repair in human embryonic kidney (HEK293T) cells expressing luciferase-tagged ELG1 | 2.3% of 330,000 active | Potency, µM (doses to about 46.1 µM), for the others: top-dose activity change, negative = inhibition, hits mostly inhibitors | HEK293T ELG1-luciferase reporter, luminescence, 16 h; DNA damage induced by 5-fluorouridine; note: potency is the fitted concentration of half-maximal effect; nearly all actives have a fitted effect of over 55% in size
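Reporter activity after DNA damage by 5-fluorouridine is monitored. Compound-treated cells incubate 16 hr at 37 °C, then ONE-Glo is added for 30 min before luminescence reading.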
RORgamma inh – qHTS for inhibitors of ROR gamma transcriptional activity | Nuclear receptor ROR-gamma (Mus musculus), P51450 | Drosophila S2 Gal4-RORgamma UAS-luciferase reporter, 20 h | Potency, µM (top dose mostly 53.6 µM), for inactives: top-dose activity change, negative = inhibition, usual class: inhibitors | 5.4% of 310,000 active; note: potency is the fitted concentration of half-maximal effect; nearly all actives have a fitted effect of over 60% in size
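Schneider cells (Drosophila), stable Gal4 DBD–ROR gamma + UAS-luc; 1 hr cmpd preincubation; Cu2+ induction 700 uM final; 20 hr ambient; luminescence.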
VP16 counter – VP16 counterscreen qHTS for inhibitors of ROR gamma transcriptional activity; 3.5% of 310,000 active; Potency, µM (titrated, usually from 53.6 µM), for inactives: at the highest dose activity, negative = inhibition, most hits filed as inhibitors; Drosophila S2 Gal4-VP16 UAS-luciferase, luminescence, 20 h;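 note: Gal4-VP16 expression switched on by copper sulfate through the metallothionein promoter; potency is the fitted concentration of half-maximal effect; nearly all actives have a fitted effect of over 50% in size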
TSHR antagonist – Antagonists of the Thyroid Stimulating Hormone Receptor: HTS campaign; TSHR-expressing cells, TSH-stimulated cAMP HTRF, 2 h; stronger effect = lower value; activity change, negative = inhibition, % at 11.5 µM; 0.2% of 330,000 active;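 active = activity change below a set negative limit, meaning inhibition stronger than a set level, cut at about -70% in these data; inconclusive = activity change between two set negative limits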
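Cell-based HTRF cAMP assay; TSHR cells + compound, TSH EC80 (4nM final), 2 h, 37 deg C. Lysis with anti-cAMP cryptate and cAMP-d2, 30 min RT, read 665/620 nm.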
B2AR arrestin – qHTS assay of beta-arrestin-biased ligands of beta2-adrenergic receptor | Beta-2 adrenergic receptor (Homo sapiens), P07550 | beta-arrestin recruitment to beta2AR, cell-based reporter | Potency, µM (series often up to 46.1 µM), inactives show at the top dose activation, hits mostly activators | 0.02% of 330,000 active;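 note: potency is the fitted concentration of half-maximal effect; 0% = DMSO controls and full agonism = EC100 isoproterenol or metaproterenol; nearly all actives have a fitted effect of over 65% in size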
Target sequence (P07550 whole entry, looked up): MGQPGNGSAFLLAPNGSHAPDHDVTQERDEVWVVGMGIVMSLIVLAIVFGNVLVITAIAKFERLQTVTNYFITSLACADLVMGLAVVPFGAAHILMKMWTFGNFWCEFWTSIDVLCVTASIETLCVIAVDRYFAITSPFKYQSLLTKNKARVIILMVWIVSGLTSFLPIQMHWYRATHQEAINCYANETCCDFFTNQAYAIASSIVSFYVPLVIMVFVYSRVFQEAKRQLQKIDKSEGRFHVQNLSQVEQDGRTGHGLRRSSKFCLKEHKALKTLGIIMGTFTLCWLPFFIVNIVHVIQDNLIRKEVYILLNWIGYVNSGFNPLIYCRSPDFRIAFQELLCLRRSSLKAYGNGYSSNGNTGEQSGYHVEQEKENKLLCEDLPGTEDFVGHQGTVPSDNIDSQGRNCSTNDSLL
The depositor's hits bear a star; [ ] = another dose, or the depositor's remark. Unless noted, calls come from the whole dose curve; as a rule, active = well fitted curve in the direction sought with a large enough effect; inconclusive = small, poorly fitted or top-dose-only effect, or another doubt; inactive = no such curve, though single readings can be large; an effect the other way counts as inactive or inconclusive. Unless noted, % is set by controls: 0 for no effect and ±100 for the full control effect.

COc1ccccc1CN1CCCC2(CCN(C(=O)c3cc(C(F)(F)F)cc(C(F)(F)F)c3)CC2)C1 was read as RORgamma inh 4.7% and VP16 counter -2.5%.
Screening CCCn1nc([N+](=O)[O-])c(C(C#N)c2nc3ccccc3o2)c(Cl)c1=O (stereo not given) returned ELG1 DNA repair -4.6%, RORgamma inh -25.9%, VP16 counter inconclusive, TSHR antagonist -75.7* and B2AR arrestin -0.4%.
`CCN(CC(=O)Nc1c(F)cccc1F)C(=O)CCc1nc2cc(S(=O)(=O)N3CCOCC3)ccc2n1C` gave ELG1 DNA repair 8.7%, TSHR antagonist -6.0 and B2AR arrestin -0.3%.
CCN(CC)CCCn1c2c(c(SCC(=O)Nc3nccs3)nc1=O)CCC2 was read as ELG1 DNA repair -11.7%, TSHR antagonist 11.7 and B2AR arrestin 0.1%.
`CCC(NC(=O)c1ccccc1NC(=O)c1ccc(OC)cc1)C(=O)N1CCCC1` (stereo not given) gave ELG1 DNA repair inconclusive, RORgamma inh 16.2%, VP16 counter -10.3%, TSHR antagonist 1.7 and B2AR arrestin 3.7%.
`CCCCSc1nc(C)cc(SCC(=O)N/N=C/c2cccc(OC)c2O)n1` gave ELG1 DNA repair -0.8%, RORgamma inh 0.282µM*, VP16 counter 1µM*, TSHR antagonist -13.5 and B2AR arrestin 7.5%.
Screening O=C(Nc1nc2ccccc2n1CCN1CCCCC1)c1ccc(Cl)cc1 returned ELG1 DNA repair 21.5%, RORgamma inh -42.8%, VP16 counter inconclusive, TSHR antagonist -2.4 and B2AR arrestin -0.3%.
For O=C(Nc1ncc([N+](=O)[O-])s1)c1cccs1 the results were ELG1 DNA repair inconclusive, RORgamma inh inconclusive, VP16 counter 10µM*, TSHR antagonist inconclusive and B2AR arrestin -1.0%.
Screening COc1ccc(NC(=O)N(Cc2cc3cc(OC)ccc3[nH]c2=O)CC2CCCO2)cc1 (stereo not given) returned ELG1 DNA repair 10.3µM*, RORgamma inh -2.4%, VP16 counter -7.9%, TSHR antagonist 8.0 and B2AR arrestin 0.0%.
COc1ccc(NC(=O)/C=C/c2cccc(C(F)(F)F)c2)cn1 was read as ELG1 DNA repair 18.3µM*, RORgamma inh 8.9%, VP16 counter -9.5%, TSHR antagonist -22.3 and B2AR arrestin 0.2%.
`O=CC(O)C(O)C(O)C(O)CO` (stereo not given) gave RORgamma inh 5.7% and VP16 counter 4.3%.
COc1ccc(-c2nc3cnc(N(C)C)nc3n(C[C@H]3CCCO3)c2=O)cc1 was read as RORgamma inh -15.8% and VP16 counter 0.5%.
Screening CCOCCCNC(=O)c1cc(Sc2ccc(F)cc2)nc2ccccc12 returned ELG1 DNA repair 18.4µM*, RORgamma inh inconclusive, VP16 counter -3.4%, TSHR antagonist -1.8 and B2AR arrestin -0.4%.
Screening NC[C@H]1O[C@@H](n2cnc3c(N)ncnc32)[C@H](O)[C@@H]1O returned TSHR antagonist 17.2.
CCn1c(=O)c(C(=O)NNC(=O)Cc2ccccc2)c(O)c2ccccc21 was read as ELG1 DNA repair 0.4%, RORgamma inh 12.6µM*, VP16 counter -22.4%, TSHR antagonist 1.9 and B2AR arrestin -1.0%.
Screening CN[C@H](C)CCC=C(C)C returned RORgamma inh 1.5% and VP16 counter -11.0%.
Screening O=C(NC(=S)Nc1ccc(Br)cc1)C1CCCCC1 returned ELG1 DNA repair 8.2%, RORgamma inh 5.01µM*, VP16 counter 7.94µM*, TSHR antagonist -12.9 and B2AR arrestin 2.4%.
CCCCn1c(N)c(N(CC)C(=O)c2ccccc2F)c(=O)[nH]c1=O was read as ELG1 DNA repair -3.0%, RORgamma inh 1.3%, VP16 counter 7.5%, TSHR antagonist 8.9 and B2AR arrestin -0.3%.
COc1ccc(C(=O)NCCSc2ccccc2)cc1 was read as ELG1 DNA repair inconclusive, RORgamma inh 11.2µM*, VP16 counter inconclusive, TSHR antagonist 2.2 and B2AR arrestin -0.2%.
O=C(/C=C/c1ccc(S(=O)(=O)N2CCOCC2)cc1)NC(=S)Nc1ccc(N2CCOCC2)cc1 was read as ELG1 DNA repair -3.7%, RORgamma inh 5.62µM*, VP16 counter -15.6%, TSHR antagonist -12.2 and B2AR arrestin 0.0%.
Screening O=C(Nc1cccc(S(=O)(=O)N2CCCCCC2)c1)c1ccc(Cl)nc1 returned ELG1 DNA repair 20.6µM*, TSHR antagonist -23.3 and B2AR arrestin -0.4%.
`Cc1ccc(-c2csc3ncnc(SCC(N)=O)c23)cc1` gave ELG1 DNA repair -21.9%, RORgamma inh 1.58µM*, VP16 counter -20.7%[10 µM], TSHR antagonist 5.7 and B2AR arrestin 0.1%.
`N#C/C(=C(/O)c1ccc(Br)s1)c1nc2ccccc2[nH]1` gave ELG1 DNA repair inconclusive, RORgamma inh 1µM*, VP16 counter 0.0%, TSHR antagonist 27.4 and B2AR arrestin 5.6%.
COc1cc(C(C[N+](=O)[O-])c2c(N)n(C)c(=O)n(C)c2=O)ccc1O (stereo not given) was read as ELG1 DNA repair -3.9%, RORgamma inh 14.1µM*, VP16 counter -86.5%, TSHR antagonist -1.7 and B2AR arrestin 0.5%.
CN1CCN(c2ncc3nc(-c4cccc(C#N)c4)c(=O)n(CCc4ccccc4)c3n2)CC1 was read as RORgamma inh -9.9% and VP16 counter 1.1%.
COc1ccc(-n2c(CN3CCN(c4ccccc4OC)CC3)nc3ccc([N+](=O)[O-])cc3c2=O)c(OC)c1 was read as ELG1 DNA repair -12.2%, RORgamma inh -15.2%, VP16 counter 20.1%, TSHR antagonist -5.1 and B2AR arrestin -0.4%.
Screening CC(C)(C)N1C(=O)[C@H]2[C@H]3[C@H](O)[C@H](O)C/C(=N/NC(=O)OCc4ccccc4)[C@@H]3CC[C@@H]2C1=O returned RORgamma inh 0.8%[10 µM] and VP16 counter -10.4%[10 µM].
Screening CC(C)(C)NC(=S)NNC(=O)[C@H]1C[C@@H]1c1ccccc1 returned ELG1 DNA repair 6.4%, RORgamma inh 0.562µM*, VP16 counter -22.8%, TSHR antagonist -12.2 and B2AR arrestin 0.4%.
